Values joined by “and” are separate entries in the source; they are usually repeats but may differ in a detail not shown here. Equal values may be shown once. Where a name gives a salt, the structure may show the parent alone.
Legend:
Experiment in all cases: thermal shift delta Tm vs DMSO control; higher = stronger stabilization (binding)
Details in all cases: 12.5 µM; protein concentration 2 µM
LOC_OS02G45750-cb003 = test system: LOC_OS02G45750-cb003
In short: (§1)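 Compounds dissolved in DMSO were added to purified rice kinase domain constructs, which had been expressed in E. coli, for differential scanning fluorimetry. Each well held 19.5 μl of 2 μM kinase in 100 mM potassium phosphate pH 7.5, 150 mM NaCl, 10% glycerol and 5 × SYPRO Orange. Fluorescence was followed from 25°C to 95°C at a rate of 0.05°C/s. Shifts in Boltzmann-fitted melting temperature are triplicate means relative to DMSO-only protein.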

LOC_OS02G54510-cb004 = test system: LOC_OS02G54510-cb004
In short: as §1

LOC_OS03G04050-cb001 = test system: LOC_OS03G04050-cb001
In short: as §1

LOC_OS03G12390-cb001 = test system: LOC_OS03G12390-cb001
In short: as §1

LOC_OS03G27990-cb004 = test system: LOC_OS03G27990-cb004
In short: as §1

LOC_OS03G50450-cb001 = test system: LOC_OS03G50450-cb001
In short: as §1

LOC_OS03G50810-cb003 = test system: LOC_OS03G50810-cb003
In short: as §1

LOC_OS04G35114-cb001 = test system: LOC_OS04G35114-cb001
In short: as §1

LOC_OS04G38480-cb003 = test system: T1, LOC_OS04G38480-cb003
T1 sequence (whole entry): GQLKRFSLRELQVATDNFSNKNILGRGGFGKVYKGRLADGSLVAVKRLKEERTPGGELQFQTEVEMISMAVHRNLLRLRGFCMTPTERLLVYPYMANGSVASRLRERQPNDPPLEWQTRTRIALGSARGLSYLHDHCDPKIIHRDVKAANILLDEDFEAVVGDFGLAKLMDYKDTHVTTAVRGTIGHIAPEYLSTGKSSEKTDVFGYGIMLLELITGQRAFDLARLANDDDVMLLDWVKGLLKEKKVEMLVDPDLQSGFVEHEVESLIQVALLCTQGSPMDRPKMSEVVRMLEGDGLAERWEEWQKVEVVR
In short: as §1

LOC_OS04G41100-cb001 = test system: T2, LOC_OS04G41100-cb001
T2 sequence (whole entry): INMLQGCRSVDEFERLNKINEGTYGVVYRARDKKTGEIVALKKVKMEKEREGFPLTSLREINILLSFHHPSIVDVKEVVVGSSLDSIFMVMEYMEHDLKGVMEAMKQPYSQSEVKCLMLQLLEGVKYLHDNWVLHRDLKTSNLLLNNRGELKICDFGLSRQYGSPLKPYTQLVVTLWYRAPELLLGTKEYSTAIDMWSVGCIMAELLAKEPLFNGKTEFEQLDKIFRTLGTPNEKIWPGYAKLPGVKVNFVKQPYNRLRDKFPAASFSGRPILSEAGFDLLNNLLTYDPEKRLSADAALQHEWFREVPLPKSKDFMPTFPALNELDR
In short: as §1

LOC_OS04G57630-cb004 = test system: LOC_OS04G57630-cb004
In short: as §1

LOC_OS05G07850-cb002 = test system: LOC_OS05G07850-cb002
In short: as §1

LOC_OS05G16824-cb004 = test system: LOC_OS05G16824-cb004
In short: as §1

LOC_OS05G28520-cb001 = test system: LOC_OS05G28520-cb001
In short: as §1

LOC_OS05G30820-cb001 = test system: LOC_OS05G30820-cb001
In short: as §1

LOC_OS05G43570-cb004 = test system: LOC_OS05G43570-cb004
In short: as §1

LOC_OS06G16330-cb003 = test system: LOC_OS06G16330-cb003
LOC_OS06G16330-cb003, sequence (as listed by the source): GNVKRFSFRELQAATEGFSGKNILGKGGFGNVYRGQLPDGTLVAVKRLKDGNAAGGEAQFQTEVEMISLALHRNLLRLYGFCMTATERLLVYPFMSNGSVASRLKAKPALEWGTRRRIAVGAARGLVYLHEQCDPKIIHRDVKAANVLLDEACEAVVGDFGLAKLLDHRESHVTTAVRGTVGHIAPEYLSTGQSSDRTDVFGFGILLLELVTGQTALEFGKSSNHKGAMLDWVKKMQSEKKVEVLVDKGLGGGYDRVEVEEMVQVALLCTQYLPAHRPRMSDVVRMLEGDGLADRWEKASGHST
In short: as §1

LOC_OS06G22820-cb001 = test system: T3, LOC_OS06G22820-cb001
T3 sequence (whole entry): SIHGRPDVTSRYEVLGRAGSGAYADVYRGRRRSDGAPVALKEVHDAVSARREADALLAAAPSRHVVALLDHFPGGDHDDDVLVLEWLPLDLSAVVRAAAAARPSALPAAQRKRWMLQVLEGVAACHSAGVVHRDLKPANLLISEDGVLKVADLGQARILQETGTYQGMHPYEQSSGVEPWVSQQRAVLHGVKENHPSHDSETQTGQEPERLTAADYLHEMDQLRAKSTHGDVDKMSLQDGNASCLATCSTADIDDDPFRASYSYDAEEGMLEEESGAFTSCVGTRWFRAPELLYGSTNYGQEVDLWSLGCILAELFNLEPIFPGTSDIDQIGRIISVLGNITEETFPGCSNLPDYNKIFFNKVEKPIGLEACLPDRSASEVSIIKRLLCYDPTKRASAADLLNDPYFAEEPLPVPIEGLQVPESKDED
In short: as §1

LOC_OS07G06570-cb004 = test system: LOC_OS07G06570-cb004
In short: as §1

LOC_OS07G07230-cb001 = test system: LOC_OS07G07230-cb001
In short: as §1

Row | SMILES | thermal shift delta Tm (LOC_OS02G45750-cb003) | thermal shift delta Tm (LOC_OS02G54510-cb004) | thermal shift delta Tm (LOC_OS03G04050-cb001) | thermal shift delta Tm (LOC_OS03G12390-cb001) | thermal shift delta Tm (LOC_OS03G27990-cb004) | thermal shift delta Tm (LOC_OS03G50450-cb001) | thermal shift delta Tm (LOC_OS03G50810-cb003) | thermal shift delta Tm (LOC_OS04G35114-cb001) | thermal shift delta Tm (LOC_OS04G38480-cb003) | thermal shift delta Tm (LOC_OS04G41100-cb001) | thermal shift delta Tm (LOC_OS04G57630-cb004) | thermal shift delta Tm (LOC_OS05G07850-cb002) | thermal shift delta Tm (LOC_OS05G16824-cb004) | thermal shift delta Tm (LOC_OS05G28520-cb001) | thermal shift delta Tm (LOC_OS05G30820-cb001) | thermal shift delta Tm (LOC_OS05G43570-cb004) | thermal shift delta Tm (LOC_OS06G16330-cb003) | thermal shift delta Tm (LOC_OS06G22820-cb001) | thermal shift delta Tm (LOC_OS07G06570-cb004) | thermal shift delta Tm (LOC_OS07G07230-cb001)
1 | O=C(NC1CCNCC1)c1n[nH]cc1NC(=O)c1c(Cl)cccc1Cl | 0.66 °C and 1.33 °C | 0.11 °C and 0.36 °C | 0.15 °C and 0.29 °C | 0.1 °C and 0.19 °C | 0.04 °C and 0.36 °C | 0.11 °C and 0.36 °C | 0.29 °C and 0.51 °C | 0.48 °C and 0.71 °C | 0.07 °C and 1.75 °C | 7.15 °C and 7.57 °C | -0.08 °C and 0.55 °C | 0.37 °C and 0.45 °C | -3.35 °C and -1.47 °C | 0.1 °C and 0.64 °C | 0.56 °C and 0.5 °C | 0.07 °C and 0.69 °C | -0.07 °C and 0.05 °C | 0.77 °C and 1.12 °C | 0.44 °C and 0.91 °C | 0.04 °C and 0.01 °C
2 | COc1ccc2[nH]cc(/C=C3\C(=O)Nc4ccc(NC(=O)CCN5CCCCC5)cc43)c2c1 | 4.5 °C | 0.79 °C | 0.56 °C | 1.22 °C | 1.19 °C | 0.34 °C | 3.45 °C | 5.49 °C | 2.41 °C | 0.9 °C | 0.69 °C | 8.06 °C | 4.33 °C | 0.72 °C | 0.68 °C | 0.6 °C | 2.98 °C | 0.74 °C | 1.1 °C | 0.33 °C
3 | CCCCOc1c(C(=O)c2c(F)cc(C)cc2F)c[nH]c2nncc1-2 | 0.73 °C | 0.14 °C | 0.23 °C | 2.18 °C | 0.03 °C | -0.21 °C | 0.46 °C | 0.65 °C | 0.81 °C | 0.49 °C | 0.1 °C | 5.8 °C | -1.11 °C | -0.07 °C | 0.47 °C | 0.9 °C | 0.88 °C | 1.75 °C | 0.61 °C | -0.1 °C
4 | CN1CCC(Nc2nc(Nc3ccc(Oc4ccccc4)cc3)c3c(=O)[nH]cc(Br)c3n2)CC1 | 6.91 °C | 0.98 °C | 0.8 °C | 2.05 °C | 1.75 °C | 1.67 °C | 2.6 °C | 4.37 °C | 2.13 °C | 0.75 °C | 1.8 °C | 7.31 °C | 9.77 °C | 1.25 °C | 1.19 °C | 1.11 °C | 2.6 °C | 0.71 °C | -0.18 °C | -0.18 °C
5 | O=C1NC(=O)C(c2cnc3ccccn23)=C1c1cn2c3c(cc(F)cc13)CN(C(=O)N1CCCCC1)CC2 | 0.77 °C | 0 °C | 0.57 °C | 4.58 °C | 0.13 °C | 0.64 °C | 0.95 °C | 1.35 °C | 1.47 °C | 1.44 °C | 0.36 °C | 5.85 °C | 3.38 °C | 1.1 °C | 0.39 °C | 0.48 °C | -0.6 °C | 1.42 °C | 2.11 °C | 0.29 °C
6 | COc1cc2nccc(Oc3ccc(NC(=O)Nc4cc(C)on4)c(Cl)c3)c2cc1OC [Tivozanib (AV-951)] | 2.56 °C | 3.55 °C | 0.02 °C | 1.3 °C | 0.02 °C | -0.03 °C | 2.67 °C | 3.47 °C | 4.03 °C | 0.72 °C | 3.28 °C | 9.77 °C | 2.86 °C | 2.41 °C | 0.62 °C | 0.21 °C | 10.8 °C | 0.55 °C | 0.52 °C | -0.04 °C
7 | Cc1cccc(CC(=O)N2CCc3c2ccc(-c2cn(C)c4ncnc(N)c24)c3F)n1 | 1.87 °C | 0.61 °C | 0.63 °C | 0.44 °C | 0.12 °C | 0.29 °C | 0.3 °C | 0.7 °C | 3.73 °C | 0.27 °C | 1.09 °C | 2.24 °C | 0.43 °C | 0.62 °C | 0.47 °C | 0.42 °C | 1.13 °C | 0.75 °C | 1.03 °C | 1.75 °C
8 | O=c1c(-c2ccc(O)cc2)coc2cc(O)cc(O)c12 [Genistein] | -0.47 °C | -0.37 °C | -0.01 °C | 1.8 °C | 0.92 °C | 0.14 °C | 0.36 °C | -1.3 °C | -1.76 °C | -0.75 °C | -1.09 °C | 5.31 °C | -0.94 °C | -0.31 °C | 0.78 °C | 0.36 °C | 0.87 °C | 0.81 °C | -0.45 °C | 0.02 °C
9 | Cc1cc(Nc2cc(N3CCN(C)CC3)nc(/C=C/c3ccccc3)n2)n[nH]1 [ENMD-2076 L-(+)-Tartaric acid] | 4.88 °C | 2.59 °C | 0.44 °C | 4.22 °C | 2.61 °C | 8.63 °C | 7.35 °C | 6.49 °C | 2.07 °C | 1.89 °C | 4.1 °C | 11.2 °C | 10.9 °C | 5.68 °C | 1.55 °C | 0.7 °C | 5.83 °C | 0.62 °C | 1.73 °C | 0.39 °C
10 | O=c1cc(-c2cccc3c2Sc2ccccc2S3)oc(N2CCOCC2)c1 | 0.06 °C | -0.02 °C | 0.45 °C | 0.59 °C | -0.19 °C | -0.07 °C | 0.13 °C | -0.05 °C | 1.71 °C | 0.74 °C | -0.22 °C | 0.85 °C | 0.1 °C | 0.74 °C | 0.44 °C | 0.13 °C | -0.34 °C | 0.79 °C | 0.35 °C | -0.3 °C
11 | Nc1[nH]nc2nnc(-c3c(-c4ccccc4)nn4ccccc34)cc12 | 1.41 °C | 0.54 °C | 0.66 °C | 1.36 °C | 0.56 °C | 1.03 °C | 0.41 °C | 1.11 °C | 0.15 °C | 0.75 °C | 0.25 °C | 2.77 °C | 2.12 °C | 0.56 °C | 0.84 °C | 0.89 °C | 1.11 °C | 0.39 °C | 0.46 °C | 0.64 °C
12 | CN1CCC(COc2cnc(-c3cccc(Cn4nc(-c5cccc(C#N)c5)ccc4=O)c3)nc2)CC1 | -0.03 °C | -0.06 °C | 0.23 °C | -0.02 °C | 0.03 °C | 0.11 °C | 0.09 °C | 1.33 °C | 0.26 °C | 0.35 °C | 0.46 °C | 0.61 °C | -1.27 °C | 0.69 °C | 0.42 °C | 0.46 °C | 0.55 °C | 0.49 °C | 1.28 °C | 0.18 °C
13 | Cc1cc(O)c(-c2ccc([C@@H](C)CN)cc2)c2c1[nH]c(=O)c1sccc12 [OTS514 hydrochloride] | 0.87 °C | 1.1 °C | 0.44 °C | 0.55 °C | 0.52 °C | 0.04 °C | 0.85 °C | 1.39 °C | 1.65 °C | 3.58 °C | 0.19 °C | 5 °C | -0.88 °C | 0.49 °C | 0.55 °C | 0.45 °C | 1.74 °C | 0.65 °C | 1.65 °C | 0.6 °C

— the supplement of paper PMC9694430
